From PubChem BioAssay
“And” between values parts separate entries of the source, which are not always exact repeats. Equal entries are not always repeated. The source made the active and inactive calls.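 Rule for the calls, unless noted: active = thallium flux through the channel raised or lowered by more than 3 SD from vehicle-only wells, actives on both sides; inactive = the rest.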 Numbered stars: 1 amine (or outer) side, 2 acyl side, 3 side chain; on linkers, the order of the positions; unused ones are H or OH. Bridge positions count the residues as written; N and C are the ends. Square brackets hold non-standard residues; d marks the D form. Peptide text beside a SMILES is read from it. I, II: the chains in the order shown. Actinocin(9to1) = Cc1c2oc3c(C)ccc(C(=O)[*:1])c3nc-2c(C(=O)[*:2])c(N)c1=O; NMeV = CN[CH](C(=O)O)C(C)C; Sar = CNCC(=O)O

Key:
[1] = sensitizers of A549 cells to miR-34 induction, primary screen, imaging, A549 dox-inducible miR-34, nuclei and caspase counts (AID 1347080;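 active = compounds whose cell count with miR-34 switched on is under 0.7 times the count with it off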); settings: A549 miR-34 inducible, Hoechst nuclei count, 48 h
[2] = viability rescue of complex I mutant cybrids, primary screen, cell-based, galactose medium, ATP luminescence (AID 1645843;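 active = z-score of at least 1.8 in each of two replicates, scored against plate mean and spread of sample wells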;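 note: positive z means more ATP and so rescue of galactose-driven cybrid death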); settings: complex I mutant cybrid cells, 72 h, stronger effect = higher value
F380Y = experiment: modulators of BK channel variants, profiling panel, selectivity assay, cell-based, U2OS BacMam, thallium flux, beta subunits (AID 1259406); settings: at 30 µM;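 note: initial slope of Thallos dye fluorescence rise after thallium is added; log ratio against the mean of 0.3% DMSO vehicle wells on the same plate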
F380Y/beta1 = experiment: as above; settings: at 30 µM
F380Y/beta2Delta = experiment: as above; settings: at 30 µM
F380Y/beta4 = experiment: as above; settings: at 30 µM
[3] = biological target: Calcium-activated potassium channel subunit alpha-1 (Homo sapiens) + Leucine-rich repeat-containing protein 26 (Homo sapiens) (UniProt Q12791+Q2I0M4); experiment: as above; settings: F380Y/Slo1WT/gamma1, at 30 µM
Chain of Calcium-activated potassium channel subunit alpha-1 (Homo sapiens) + Leucine-rich repeat-containing protein 26 (Homo sapiens) (Q2I0M4 whole entry, looked up, one chain of several): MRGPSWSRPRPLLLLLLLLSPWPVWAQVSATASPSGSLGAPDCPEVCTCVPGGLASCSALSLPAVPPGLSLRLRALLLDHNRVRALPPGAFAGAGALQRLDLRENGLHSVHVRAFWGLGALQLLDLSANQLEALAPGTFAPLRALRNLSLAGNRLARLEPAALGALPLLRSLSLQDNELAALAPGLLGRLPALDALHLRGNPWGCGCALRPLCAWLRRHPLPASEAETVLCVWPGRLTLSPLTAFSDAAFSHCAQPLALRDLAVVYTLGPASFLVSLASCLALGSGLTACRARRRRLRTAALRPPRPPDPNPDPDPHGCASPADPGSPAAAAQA

R275C = experiment: as above; settings: at 30 µM
R275C/beta1 = experiment: as above; settings: at 30 µM
R275C/beta2Delta = experiment: as above; settings: at 30 µM
R275C/beta4 = experiment: as above; settings: at 30 µM
R275C/Slo1WT/beta2 = experiment: as above; settings: at 30 µM
[4] = liver-stage malaria parasite growth inhibition, primary screen, cell-based, HepG2, luciferase luminescence, HepG2 viability (AID 624349; in the data active = parasite load remaining mostly below about 12%, no sharp cut-off; inactive = mostly above about 10%;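 note: 100% = mean of DMSO negative control wells on the same plate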); settings: P. berghei liver stage in HepG2, luciferase luminescence, concentration not given here; parasite load remaining: stronger effect = lower value; viability: measured here: HepG2 viability without parasites
[5] = Cy5 fluorescence interference with SSB-bound oligo, artefact control for HCV NS3 helicase inhibitor project, biochemical, NIH Clinical Collection, E. coli SSB (AID 743268; call rule not given here)
[6] = system: Hepatitis C virus NS3 helicase; experiment: HCV NS3 helicase inhibitors, primary screen, biochemical, fluorescence polarization, NIH Clinical Collection (AID 743270; call rule not given here); settings: NS3 helicase binding to Cy5-dT15 DNA, stronger effect = higher value, concentration not given here
[7] = biological target: Single-stranded DNA-binding protein (Escherichia coli (strain K12)) (UniProt P0AGE0); experiment: E. coli SSB displacement from DNA, counter-screen for HCV NS3 helicase inhibitor project, biochemical, fluorescence polarization, NIH Clinical Collection (AID 743271; in the data active = inhibition above about 28%); settings: stronger effect = higher value, concentration not given here
[8] = fluorescence interference in NS3h assay format, artefact control for HCV NS3 helicase inhibitor project, biochemical, NIH Clinical Collection (AID 743272; call rule not given here;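 note: HCV NS3 helicase with a Cy5 labelled single stranded DNA probe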); settings: fluorescence interference counterscreen, stronger effect = lower value
[9] = system: Neuropilin-2 / VEGF-C interaction (human); experiment: inhibitors of NRP2–VEGF-C binding, biochemical, microplate binding format, z-score (AID 743281; call rule not given here); settings: microplate NRP2/VEGF-C binding assay; stronger effect = lower value
[10] = modulation of C. elegans fzo-1 (AID 1259413; call rule not given here;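 note: fzo-1 mutant C. elegans worms in liquid wells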); settings: C. elegans fzo-1 modulator screen, mean read-out; stronger effect = higher value
[11] = survival rescue of mitochondrial mutant cells in low glucose, primary screen, MELAS cybrids, Rieske KO mouse fibroblasts, CellTiter-Glo (AID 1508586;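 active = mean z-score across replicates of 1.96 or higher in either the MELAS or the Rieske mutant cell line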;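 note: z relative to plate mean and SD of compound and empty wells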)
[12] = stronger effect = lower value, cell number ratio, induced over uninduced
[13] = measured here: relative caspase fold change +Dox/-Dox
[14] = measured here: total cells with miR-34 induction, stronger effect = lower value
[15] = measured here: total cells without miR-34 induction
[16] = MELAS cybrid survival, CellTiter-Glo 48 h, stronger effect = higher value
[17] = Rieske KO mouse fibroblast survival, CellTiter-Glo 72 h

Cc1c2oc3c(C)ccc(C(=O)NC4C(=O)NC(C(C)C)C(=O)N5CCCC5C(=O)N(C)CC(=O)N(C)C(C(C)C)C(=O)OC4C)c3nc-2c(C(=O)NC2C(=O)NC(C(C)C)C(=O)N3CCCC3C(=O)N(C)CC(=O)N(C)C(C(C)C)C(=O)OC2C)c(N)c1=O (centres undefined) (I: TVP[Sar][NMeV] / II: TVP[Sar][NMeV]; ester I:1-I:C, II:1-II:C; linker I:N-II:N via Actinocin(9to1); configuration not given here)
2640: cell count [1, 14]
2570: cell count [1, 15]
1.2: fold change [1, 13]
inactive: fold change [1, 12] 1.02 | z-score [2] -1.86 | log fold change Tl+ flux (F380Y) -0.0282 | log fold change Tl+ flux (F380Y/beta1) 0.0244 | log fold change Tl+ flux (F380Y/beta2Delta) -0.0313 | log fold change Tl+ flux (F380Y/beta4) -0.0252 | log fold change Tl+ flux [3] -0.013 | log fold change Tl+ flux (R275C) -0.0516 | log fold change Tl+ flux (R275C/beta1) 0.0499 | log fold change Tl+ flux (R275C/beta2Delta) -0.00324 | log fold change Tl+ flux (R275C/beta4) 0.0337 | log fold change Tl+ flux (R275C/Slo1WT/beta2) 0.0757

CC1(C)C[C@@H]1C(=O)N/C(=C\CCCCSC[C@H](N)C(=O)O)C(=O)O
inactive: parasite load remaining [4] 86.6% | fluorescence ratio [5] 1.03 | inhibition [6] 0.4% | inhibition [7] -0.1% | fluorescence ratio [8] 1.01 | z-score [9] -0.458 | mean signal [10] 226 | log fold change Tl+ flux (F380Y) 0.00013 | log fold change Tl+ flux (F380Y/beta1) 0.0415 | log fold change Tl+ flux (F380Y/beta2Delta) 0.0097 | log fold change Tl+ flux (F380Y/beta4) -0.0167 | log fold change Tl+ flux [3] -0.0144 | log fold change Tl+ flux (R275C) -0.0675 | log fold change Tl+ flux (R275C/beta1) 0.00997 | log fold change Tl+ flux (R275C/beta2Delta) 0.0368 | log fold change Tl+ flux (R275C/beta4) 0.0142 | log fold change Tl+ flux (R275C/Slo1WT/beta2) 0.00806
71.9%: viability [4]

O=C1c2c(O)cc(O)cc2O[C@H](c2ccc(O)c(O)c2)[C@@H]1O
inactive: parasite load remaining [4] 102% | fluorescence ratio [5] 1.01 | inhibition [6] -0.4% | inhibition [7] -1.64% | fluorescence ratio [8] 1.01 | z-score [9] -0.585 | mean signal [10] 251 | log fold change Tl+ flux (F380Y) -0.0094 | log fold change Tl+ flux (F380Y/beta1) 0.0164 | log fold change Tl+ flux (F380Y/beta2Delta) 0.0588 | log fold change Tl+ flux (F380Y/beta4) -0.00507 | log fold change Tl+ flux [3] -0.00714 | log fold change Tl+ flux (R275C) -0.0635 | log fold change Tl+ flux (R275C/beta1) 6.5e-05 | log fold change Tl+ flux (R275C/beta2Delta) 0.0295 | log fold change Tl+ flux (R275C/beta4) -0.031 | log fold change Tl+ flux (R275C/Slo1WT/beta2) -0.00661
72.9%: viability [4]

CCN(CC)C(=O)[C@]1(c2ccccc2)C[C@@H]1CN
71.3%: viability [4]
inactive: parasite load remaining [4] 94.6% | fluorescence ratio [5] 1.07 | inhibition [6] 1.98% | inhibition [7] -3.18% | fluorescence ratio [8] 1.06 | z-score [9] -0.224 | mean signal [10] 248 | z-score [11, 16] -0.406 | log fold change Tl+ flux (F380Y) 0.0604 | log fold change Tl+ flux (F380Y/beta1) 0.0284 | log fold change Tl+ flux (F380Y/beta2Delta) -0.038 | log fold change Tl+ flux (F380Y/beta4) 0.00308 | log fold change Tl+ flux [3] 0.0521 | log fold change Tl+ flux (R275C) -0.00612 | log fold change Tl+ flux (R275C/beta1) -0.0552 | log fold change Tl+ flux (R275C/beta2Delta) -0.0341 | log fold change Tl+ flux (R275C/beta4) 0.0155 | log fold change Tl+ flux (R275C/Slo1WT/beta2) 0.0022
-0.158: z-score [11, 17]

CCC[C@@H]1C[C@@H](C(=O)N[C@H]([C@@H](C)O)[C@H]2O[C@H](SC)[C@H](O)[C@@H](O)C2O)N(C)C1 (some centres undefined)
91%: viability [4]
inactive: parasite load remaining [4] 97.8% | fluorescence ratio [5] 0.98 | inhibition [6] -5% | inhibition [7] -3.53% | fluorescence ratio [8] 1.03 | mean signal [10] 237 | log fold change Tl+ flux (F380Y) 0.0293 | log fold change Tl+ flux (F380Y/beta1) -0.0324 | log fold change Tl+ flux (F380Y/beta2Delta) 0.0245 | log fold change Tl+ flux (F380Y/beta4) 0.0251 | log fold change Tl+ flux [3] 0.0541 | log fold change Tl+ flux (R275C) -0.0022 | log fold change Tl+ flux (R275C/beta1) -0.0579 | log fold change Tl+ flux (R275C/beta2Delta) -0.0468 | log fold change Tl+ flux (R275C/beta4) -0.0617 | log fold change Tl+ flux (R275C/Slo1WT/beta2) -0.0428

CCC1=C[C@H]2CN(C1)Cc1c([nH]c3ccccc13)[C@@](C(=O)OC)(c1cc3c(cc1OC)N(C)[C@H]1[C@@](O)(C(=O)OC)[C@H](OC(C)=O)[C@]4(CC)C=CCN5CC[C@]31[C@@H]54)C2
active: fluorescence ratio [5] 0.8 | fluorescence ratio [8] 0.78 | log fold change Tl+ flux (R275C) -0.149 | log fold change Tl+ flux (R275C/Slo1WT/beta2) 0.104
76.8%: viability [4]
inactive: parasite load remaining [4] 32.2% | inhibition [6] -1.98% | inhibition [7] 9.91% | z-score [9] 1.48 | mean signal [10] 244 | log fold change Tl+ flux (F380Y) 0.0913 | log fold change Tl+ flux (F380Y/beta1) 0.0236 | log fold change Tl+ flux (F380Y/beta2Delta) 0.0207 | log fold change Tl+ flux (F380Y/beta4) 0.0427 | log fold change Tl+ flux [3] -0.0112 | log fold change Tl+ flux (R275C/beta1) 0.0456 | log fold change Tl+ flux (R275C/beta2Delta) 0.0329 | log fold change Tl+ flux (R275C/beta4) 0.0723

CCC(=C(c1ccccc1)c1ccc(OCCN(C)C)cc1)c1ccccc1
11.9: z-score [11, 17]
2.28 and 0.707: fold change [1, 13]
4930 and 3010: cell count [1, 15]
31.4%: viability [4]
4730 and 2790: cell count [1, 14]
inactive: parasite load remaining [4] -1.78% | fluorescence ratio [5] 1.01 | inhibition [6] 0.45% | inhibition [7] 7.15% | fluorescence ratio [8] 0.9 | fold change [1, 12] 0.958 and 0.928 | z-score [2] -0.495 | log fold change Tl+ flux (F380Y) -0.00968 | log fold change Tl+ flux (F380Y/beta1) -0.0043 | log fold change Tl+ flux (F380Y/beta2Delta) -0.0174 | log fold change Tl+ flux (F380Y/beta4) -0.00798 | log fold change Tl+ flux [3] -0.0114 | log fold change Tl+ flux (R275C) -0.00676 | log fold change Tl+ flux (R275C/beta1) -0.0153 | log fold change Tl+ flux (R275C/beta2Delta) -0.0428 | log fold change Tl+ flux (R275C/beta4) 0.00537 | log fold change Tl+ flux (R275C/Slo1WT/beta2) 0.0353
active: z-score [11, 16] 5.74
